HIF-2a block: blocks HIF-2a reporter activity | inhibition, % at 18.8 µM | 786-0 RCC cells HIF-2a reporter, luciferase luminescence, overnight | hit rate 0.72% among 360,000 | AID 624352;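 active = inhibition of the luminescence signal of 40% or more relative to plate controls, in a single-dose primary screen at 18.75 µM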
LMP1 NFkB inh: inhibitors of Epstein-Barr LMP1-induced NF-kappaB reporter. LMP1-induced NF-kappaB luciferase reporter cells, luminescence. inhibition, % at 12.5 µM. hit rate 0.69% among 350,000. AID 504558; in the data active = inhibition above about 41%;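 also: 0% = neutral control wells and 100% = reference inhibitor control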
Shn3 inh set2: Schnurri-3 reporter inhibition in Clone20 osteoblasts. inhibition, % at 12.5 µM. Clone20 osteoblast Shn3 3'UTR firefly luciferase, 24 h. hit rate 0.52% among 360,000. AID 588674;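 active = mean inhibition of at least 75% with every replicate also reaching 75%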;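 also: 0% = median of neutral control wells and 100% = pilot-screen positive control compound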
TWEAK-Fn14 inh: blocks TWEAK-Fn14 interaction in a reporter cell assay | TWEAK-stimulated Fn14 reporter cells, luciferase luminescence, 8 h | hit rate 2% among 360,000 | inhibition, % at 10 µM; in the data active = inhibition above about 50%
TROY signal inh: inhibitors of TROY-dependent NF-kB signaling | Q293 LMP1-TROYcd NF-kB luciferase reporter, 4 h | inhibition, % at 10 µM | hit rate 0.98% among 360,000;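 active = compounds whose plate-normalised and pattern-corrected inhibition of the luciferase reporter signal at the single screening dose is 50% or more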
TRPM1 prom inh: MITF TRPM1 promoter inhibition in SK-MEL-5 cells | SK-MEL-5 TRPM1 promoter luciferase, 24 h | inhibition, % at 12.5 µM | hit rate 0.83% among 330,000 | AID 488899;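 active = mean inhibition across replicates of 60% or more, whatever share of single replicates reaches that level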
Numbers without * were called inactive. An excerpt weighted towards active compounds, which were near 3.4% of everything screened.

What do the screens show for `CNc1ccc(-c2cc(OC)ccc2OC)cn1`?
HIF-2a block: -8.9; Shn3 inh set2: 3.6; TWEAK-Fn14 inh: 20.1; TROY signal inh: -4.2

How did O=C(Cc1ccc(NC(=O)C2CCN(C(=O)C3CCCCC3)CC2)cc1)Nc1ccc(C(=O)N2CCOCC2)cc1 do in these assays?
HIF-2a block: 5.3; LMP1 NFkB inh: -9.2; Shn3 inh set2: -7.7; TWEAK-Fn14 inh: 10.1; TROY signal inh: 2.0; TRPM1 prom inh: 0.9

What do the screens show for `Cc1[nH]c2ccccc2c1C(=O)CN1CCCCC1C` (stereo unspecified)?
HIF-2a block: 6.1; LMP1 NFkB inh: -8.9; Shn3 inh set2: -0.8; TWEAK-Fn14 inh: 79.4*; TRPM1 prom inh: 3.5

What do the screens show for `COc1cccc(CNc2nc3cc(-c4cnn(Cc5ccccc5)c4)sc3c(=O)n2C)c1`?
HIF-2a block: -3.5; Shn3 inh set2: 36.6; TWEAK-Fn14 inh: 68.0*; TROY signal inh: 20.4

What do the screens show for `C=CCn1c(C)cc(C(=O)CN2NS(=O)(=O)c3ccccc3C2=O)c1C`?
HIF-2a block: -244.8; LMP1 NFkB inh: -27.1; Shn3 inh set2: -61.2; TWEAK-Fn14 inh: 40.5; TROY signal inh: 68.8*; TRPM1 prom inh: -55.7

How did Cc1ccccc1C(=O)N1CCC(C(=O)NCCc2ccc(S(N)(=O)=O)cc2)CC1 do in these assays?
HIF-2a block: 4.5; LMP1 NFkB inh: -6.1; Shn3 inh set2: -5.4; TWEAK-Fn14 inh: 8.9; TROY signal inh: 9.5; TRPM1 prom inh: 8.2

What do the screens show for `COc1ccc([C@H]2CC(=O)C=C(c3cc(Cl)ccc3C)C2)cc1`?
HIF-2a block: 1.9; LMP1 NFkB inh: -2.3; Shn3 inh set2: 7.2; TWEAK-Fn14 inh: 14.7; TROY signal inh: -3.4; TRPM1 prom inh: 1.9

How did Cc1cc(=O)n2c3ccccc3n(CC(O)CN3CCN(CCO)CC3)c2c1C#N (stereo unspecified) do in these assays?
HIF-2a block: 4.6; LMP1 NFkB inh: -2.3; Shn3 inh set2: 6.2; TWEAK-Fn14 inh: 68.1*; TROY signal inh: 2.0; TRPM1 prom inh: 10.1

How did C=CCn1c(C)cc(C(=O)COC(=O)[C@@H](NC(=O)c2ccccc2Cl)C(C)C)c1C do in these assays?
HIF-2a block: -50.7; LMP1 NFkB inh: 17.3; Shn3 inh set2: -6.0; TWEAK-Fn14 inh: 54.5*; TROY signal inh: 41.9; TRPM1 prom inh: 5.6

What do the screens show for `S=C(Nc1ccccc1)Nc1ccc(Cl)cc1Cl`?
HIF-2a block: -195.3; LMP1 NFkB inh: -11.3; Shn3 inh set2: -7.7; TWEAK-Fn14 inh: -36.0; TROY signal inh: -14.1; TRPM1 prom inh: -48.0

What do the screens show for `Cc1nccn1CC(=O)c1ccc(O)c(O)c1`?
HIF-2a block: 8.5; LMP1 NFkB inh: 3.9; Shn3 inh set2: -5.2; TWEAK-Fn14 inh: 3.2; TROY signal inh: 5.7; TRPM1 prom inh: -3.0

How did CCC1CCCCN1CC(=O)c1c(C)[nH]c2ccc(OC)cc12 (stereo unspecified) do in these assays?
HIF-2a block: 11.6; LMP1 NFkB inh: 3.7; Shn3 inh set2: -2.6; TWEAK-Fn14 inh: 84.9*; TROY signal inh: -3.4; TRPM1 prom inh: -0.3

Results for CCC(C)c1ccccc1N1CC(C(=O)N2CCN(C(=O)c3ccco3)CC2)CC1=O (stereo unspecified) ?
HIF-2a block: 6.2; LMP1 NFkB inh: 1.6; Shn3 inh set2: -17.1; TWEAK-Fn14 inh: -6.9; TROY signal inh: -1.5; TRPM1 prom inh: -0.8

What do the screens show for `CC1(C)CNc2cc(N)ccc2S1`?
HIF-2a block: -144.2; LMP1 NFkB inh: -9.4; Shn3 inh set2: -72.8; TWEAK-Fn14 inh: 50.8*; TROY signal inh: 51.4*; TRPM1 prom inh: -21.3

Results for Fc1nc(F)c(F)c(NCCCNc2c(F)c(F)nc(F)c2F)c1F ?
HIF-2a block: -0.5; LMP1 NFkB inh: -3.0; Shn3 inh set2: 18.0; TWEAK-Fn14 inh: 10.4; TROY signal inh: 50.2*; TRPM1 prom inh: -4.5

How did O=C(/C=C/c1ccccc1)NC(NC(=S)Nc1cccc(O)c1)C(Cl)(Cl)Cl (stereo unspecified) do in these assays?
HIF-2a block: 16.0; LMP1 NFkB inh: 6.1; Shn3 inh set2: 12.2; TWEAK-Fn14 inh: 56.4*; TROY signal inh: 46.6; TRPM1 prom inh: 10.4

What do the screens show for `C/C(=C\c1ccc(Br)cc1)C(=O)c1c(C)cc(C)[nH]c1=O`?
HIF-2a block: 22.3; LMP1 NFkB inh: 18.6; Shn3 inh set2: -20.3; TWEAK-Fn14 inh: 52.0*; TROY signal inh: 45.1; TRPM1 prom inh: 2.1
